We go through 19 compounds from PubChem BioAssay AID651592 (Sanford-Burnham Center for Chemical Genomics, 2012).

The structures appear in SMILES notation. Calls of active or inactive are those of the source.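 How the source made its calls: active means NF-kB reporter IC50 at most 10 µM, IL-8 IC50 within fivefold of it with bacterial filtrate but not with TNF-alpha; inactive means the rest.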

The assay is described as follows: inhibitors of NFkB activation in CF airway cells, SAR follow-up, KKLEB cells, panel, IL8 HTRF, NFkB-GFP (AID 651592).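 Further: immortalized cystic fibrosis airway epithelial KKLEB cells with an NF-kB GFP reporter.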 As to conditions: PAF/TNFa-induced NFkB-GFP / IL8 HTRF, CF-PAF assay, mean of runs. Background: TR-FRET usually uses a lanthanide donor and a delayed reading to cut background.
For `O=C(Nc1ccc(N2CCN(C(=O)c3ccccc3Cl)CC2)cc1)c1ccncc1`, the compound was classed as inactive.

In the case of `O=C(Nc1ccc(N2CCN(C(=O)c3ccccc3Cl)CC2)cc1)c1cc(Br)cc(Br)c1`, the result was inactive.

On to `O=C(Nc1ccc(N2CCN(C(=O)c3ccccc3)CC2)cc1)c1ccncc1`, for which the call was inactive.

With `O=C(Nc1ccc(N2CCN(C(=O)c3ccccc3Cl)CC2)cc1)c1ccccn1`, the result was inactive.

`O=C(Nc1ccc(N2CCN(C(=O)c3ccccc3F)CC2)cc1)c1ccccc1`: the compound was classed as inactive.

On to `O=C(Nc1ccc(N2CCN(C(=O)c3ccccc3F)CC2)cc1)c1cccnc1`, for which the compound was classed as inactive.

Consider `O=C(Nc1ccc(N2CCN(C(=O)c3ccccc3Cl)CC2)cc1)c1cccc(Br)c1`, for which the outcome was inactive.

Turning to `O=C(Nc1ccc(N2CCN(C(=O)c3ccccc3)CC2)cc1)c1cccnc1`, the compound was called inactive.

On to `O=C(Nc1ccc(N2CCN(C(=O)c3ccccc3F)CC2)cc1)c1cccc(Br)c1`, for which the result was inactive.

For the compound `CCOc1ccc(NCc2cc3c(C)nn(-c4ccccc4)c3[nH]c2=O)cc1`, the compound was called inactive.

Take `O=C(Nc1ccc(N2CCN(C(=O)c3ccc(F)cc3)CC2)cc1)c1ccccc1`: the call was inactive.

Consider `O=C(Nc1ccc(N2CCN(C(=O)c3ccccc3)CC2)cc1)c1cc(Br)cc(Br)c1`, for which the compound was classed as inactive.

Turning to `O=C(Nc1ccc(N2CCN(C(=O)c3ccc(F)cc3)CC2)cc1)c1ccncc1`, the outcome was inactive.

Take `O=C(Nc1ccc(N2CCN(C(=O)c3ccc(F)cc3)CC2)cc1)c1cccc(Br)c1`: the result was inactive.

`O=C(Nc1ccc(N2CCN(C(=O)c3ccc(F)cc3)CC2)cc1)c1cncc(Br)c1`: the outcome was active.

In the case of `Cc1ccc(CNCc2cc3c(C(C)(C)C)nn(-c4ccccc4)c3[nH]c2=O)cc1`, the outcome was inactive.

For the compound `O=C(Nc1ccc(N2CCN(C(=O)c3ccccc3F)CC2)cc1)c1cc(Br)cc(Br)c1`, the compound was called inactive.

`O=C(Nc1ccc(N2CCN(C(=O)c3ccccc3Cl)CC2)cc1)c1ccccc1`: the compound was called active.

On to `O=C(Nc1ccc(N2CCN(C(=O)c3ccccc3)CC2)cc1)c1cccc(Br)c1`, for which the compound was called inactive.
